# About 83,000 compounds went through this panel and 20% of them were active in at least one assay; those are over-represented in the sample as a whole.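 Note: values are percent growth. 100 is the growth of untreated cells, values between 100 and 0 indicate rising inhibition; between -100 and 0 indicates cell death.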 A number with no mark means an inactive call. Active and inactive are the calls of the source. How the source made its calls: active means growth percent below 10; inactive means the rest.
# Legend:
# Experiment in all cases: NCI-60 one-dose screen, 48 h (100 = growth as untreated, 0 = no growth, -100 = all killed)
# Settings in all cases: 10 µM
# SK-MEL-2 melanoma = test system: SK-MEL-2 melanoma
# SN12C renal = test system: SN12C renal
# UO-31 renal = test system: UO-31 renal
# TK-10 renal = test system: TK-10 renal
# ACHN renal = test system: ACHN renal
# CAKI-1 renal = test system: CAKI-1 renal
# A498 renal = test system: A498 renal
# CCRF-CEM leukemia = test system: CCRF-CEM leukemia
# MOLT-4 leukemia = test system: MOLT-4 leukemia
# RPMI-8226 leukemia = test system: RPMI-8226 leukemia
# OVCAR-8 ovarian = test system: OVCAR-8 ovarian
# OVCAR-5 ovarian = test system: OVCAR-5 ovarian
# OVCAR-4 ovarian = test system: OVCAR-4 ovarian
# SK-OV-3 ovarian = test system: SK-OV-3 ovarian
# IGROV1 ovarian = test system: IGROV1 ovarian
# OVCAR-3 ovarian = test system: OVCAR-3 ovarian
# HS 578T breast = test system: HS 578T breast
# NCI/ADR-RES ovarian = test system: NCI/ADR-RES ovarian
# SR leukemia = test system: SR leukemia
Structure (SMILES),growth (SK-MEL-2 melanoma) [%],growth (SN12C renal) [%],growth (UO-31 renal) [%],growth (TK-10 renal) [%],growth (ACHN renal) [%],growth (CAKI-1 renal) [%],growth (A498 renal) [%],growth (CCRF-CEM leukemia) [%],growth (MOLT-4 leukemia) [%],growth (RPMI-8226 leukemia),growth (OVCAR-8 ovarian) [%],growth (OVCAR-5 ovarian) [%],growth (OVCAR-4 ovarian) [%],growth (SK-OV-3 ovarian) [%],growth (IGROV1 ovarian) [%],growth (OVCAR-3 ovarian) [%],growth (HS 578T breast) [%],growth (NCI/ADR-RES ovarian) [%],growth (SR leukemia)
CCCCCCCC/C=C/CCCCCCCCC1=NCCN1CCO,95.1,64.1,38.5,124,58.7,80.5,84.7,19.7,34.3,52.7%,74.9,95.2,81.7,97.8,63.8,83.1,81,81.1,–
Cc1ccc(C2C=C(c3ccc(Cl)cc3)N=C3SC=CN32)c(Br)c1 (centres undefined),105,94,57.8,125,91.8,65.1,87,–,64.9,-0.582% (active),80,92.8,67.4,101,75.7,87.1,94.1,85.6,0.074% (active)
COC(=O)c1c(C)nc(Nc2nc3ccccc3s2)nc1-c1ccc(Cl)cc1Cl,120,99.8,81.2,120,96.7,99.6,100,–,84.7,96.2%,103,113,91.6,102,124,92.2,108,104,99.4%
COc1cccc(-c2nnc(COc3ccc(-c4nc5ccc(C)cc5[nH]4)cc3OC)o2)c1,98.8,72.6,88.2,102,25.9,94.4,71.3,–,25.6,-12.2% (active),46.9,103,54.4,101,85.1,77.4,31.1,76.8,-25.7% (active)
CC(=O)[C@H]1CC[C@H]2[C@@H]3CC[C@@H]4CC=C(C=O)C[C@]4(C)[C@H]3CC[C@]12C,99.3,93.4,84.8,85.2,–,88.5,76.8,82.6,72.8,58.1%,97.8,96.9,99,95.8,89.4,107,106,87.5,73.5%
Cn1cnc([N+](=O)[O-])c1/C=C1\Oc2ccc(Cl)cc2C1=O,82.2,98.9,48.3,98.2,79.4,78.1,98.4,–,49.3,70.7%,72.5,108,92.3,96.2,73.1,86,104,100,20.7%
O=C(CCc1ccccc1)N1CCN(C(=O)CCc2ccccc2)CC1,104,96.9,60.1,111,–,95.1,152,88.2,88.6,92.3%,96,110,101,115,99.7,118,100,108,94.3%
O=NN(CCCl)C(=O)NCc1ccc(-c2ccc(CNC(=O)N(CCCl)N=O)cc2)cc1,95.1,97.8,67.7,105,105,96.6,102,–,82.3,93.5%,94,115,114,95.8,66.6,115,116,100,-5.09% (active)
